The target of experiment [1] is Estrogen receptor (Homo sapiens) (UniProt P03372). Put plainly: qHTS assay for small molecule agonists of estrogen receptor alpha signaling (AID 588514). Further: nearly all actives have a fitted effect of over 70% in size. Further: potency means the concentration at half of the fitted maximal effect.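 On activation: 0% = vehicle only and 100% = reference agonist.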 Summed up: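 ER-alpha-UAS-bla GripTite HEK293 cells, 5000/well in 2% charcoal/dextran-stripped FBS medium, treated with compound titrations 18 h at 37 C. CCF4 beta-lactamase read by fluorescence after 2 h RT; normalised to 20 nM 17-beta-estradiol (100%) and DMSO (0%), Hill fit for EC50 and efficacy.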
Estrogen receptor (Homo sapiens), sequence (P03372 whole entry, looked up): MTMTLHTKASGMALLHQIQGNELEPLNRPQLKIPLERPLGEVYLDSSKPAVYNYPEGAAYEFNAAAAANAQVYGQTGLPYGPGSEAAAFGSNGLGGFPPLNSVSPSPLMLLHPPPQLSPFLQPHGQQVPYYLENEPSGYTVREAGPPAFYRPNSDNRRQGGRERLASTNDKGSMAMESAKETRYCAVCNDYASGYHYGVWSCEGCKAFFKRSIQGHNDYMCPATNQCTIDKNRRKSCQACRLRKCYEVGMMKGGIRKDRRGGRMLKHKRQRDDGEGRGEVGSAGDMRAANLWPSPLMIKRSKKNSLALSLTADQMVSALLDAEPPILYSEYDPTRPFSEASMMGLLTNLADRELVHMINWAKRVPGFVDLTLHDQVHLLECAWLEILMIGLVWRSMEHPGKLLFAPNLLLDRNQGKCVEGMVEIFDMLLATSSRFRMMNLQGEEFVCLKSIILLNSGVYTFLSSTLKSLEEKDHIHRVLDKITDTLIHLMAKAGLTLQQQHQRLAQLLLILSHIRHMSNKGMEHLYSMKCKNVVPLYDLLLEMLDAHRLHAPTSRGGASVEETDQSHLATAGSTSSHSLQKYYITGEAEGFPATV
A general note: Quantitative high-throughput screening tests each substance at several concentrations.

The target of experiment [2] is Glucocorticoid receptor (Homo sapiens) (UniProt P04150). Put plainly: qHTS assay for small molecule agonists of glucocorticoid receptor signaling (AID 588532; active means well fitted curve in the direction sought with a large enough effect in the signal ratio, with a control signal flat; the % refers to the signal ratio;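 further: 100% = dexamethasone at 0.1 µM and 0% = DMSO only wells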). The following applies: HeLa MMTV-bla, beta-lactamase ratio, agonist, 18 h; hits give high values; percent of dexamethasone control, DMSO zero. In a few lines: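 MMTV-bla HeLa, beta-lactamase reporter; medium with 1% charcoal/dextran-stripped FBS; cpds up to 92 uM, 18 h, 37 C; CCF4 readout 460/530 nm; Hill fit → EC50, efficacy vs 0.1 uM dexamethasone = 100%.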
Glucocorticoid receptor (Homo sapiens), sequence (P04150 whole entry, looked up): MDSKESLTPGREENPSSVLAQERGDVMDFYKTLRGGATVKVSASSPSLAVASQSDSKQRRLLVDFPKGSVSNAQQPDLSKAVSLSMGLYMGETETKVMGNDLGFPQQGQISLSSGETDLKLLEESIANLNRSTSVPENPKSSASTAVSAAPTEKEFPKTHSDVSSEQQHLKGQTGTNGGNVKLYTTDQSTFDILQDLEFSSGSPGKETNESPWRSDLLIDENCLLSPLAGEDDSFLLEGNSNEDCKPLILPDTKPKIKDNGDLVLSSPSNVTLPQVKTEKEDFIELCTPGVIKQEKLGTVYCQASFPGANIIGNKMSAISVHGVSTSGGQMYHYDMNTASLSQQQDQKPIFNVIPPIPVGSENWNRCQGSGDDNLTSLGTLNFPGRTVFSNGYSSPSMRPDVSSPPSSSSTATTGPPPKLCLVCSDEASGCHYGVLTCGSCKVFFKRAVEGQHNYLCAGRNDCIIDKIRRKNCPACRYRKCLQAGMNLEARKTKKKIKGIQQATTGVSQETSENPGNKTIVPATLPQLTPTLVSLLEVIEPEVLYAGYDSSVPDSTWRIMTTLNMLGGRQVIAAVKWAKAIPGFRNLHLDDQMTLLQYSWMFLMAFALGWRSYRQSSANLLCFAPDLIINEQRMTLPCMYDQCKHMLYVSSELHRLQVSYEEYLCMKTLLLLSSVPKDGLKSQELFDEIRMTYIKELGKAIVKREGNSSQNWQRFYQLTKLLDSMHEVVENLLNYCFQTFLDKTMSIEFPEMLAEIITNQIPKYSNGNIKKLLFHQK

The target is the same in experiment [3]. Nature of the experiment: qHTS assay for small molecule antagonists of glucocorticoid receptor signaling (AID 588533; active means well fitted inhibition curve with a large enough effect in the signal ratio, with a control signal flat, not every such curve was filed as active; the % refers to the signal ratio;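 further: cells stimulated with 2 nM dexamethasone as agonist; on the % scale 0 is the no-effect control and ±100 the full control effect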). Summed up: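 Antagonist-mode qHTS: compound titrations added to GRE-bla HeLa cells, then dexamethasone 2 nM final; 18 h, 37 C. CCF4 FRET fluorescence normalized to dexamethasone and DMSO; IC50 from Hill fit.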
In experiment [4] the target is Peroxisome proliferator-activated receptor gamma (Homo sapiens) (UniProt P37231). Put plainly: qHTS assay for small molecule antagonists of peroxisome proliferator-activated receptor gamma signaling (AID 588537; active means well fitted inhibition curve with a large enough effect in the signal ratio, with a control signal flat, not every such curve was filed as active; the % refers to the signal ratio;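 further: reporter cells co-stimulated with 50 nM rosiglitazone agonist during compound treatment; % of control where 0% means no effect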). In a few lines: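 We seeded GeneBLAzer HEK293 reporter cells at 3000 per well, allowed 6-6.5 h attachment at 37 C, then co-treated with test compound titrations and 50 nM rosiglitazone overnight (16 h). Inhibition was quantified from 460/530 nm emission ratios.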
Peroxisome proliferator-activated receptor gamma (Homo sapiens), sequence (P37231 whole entry, looked up): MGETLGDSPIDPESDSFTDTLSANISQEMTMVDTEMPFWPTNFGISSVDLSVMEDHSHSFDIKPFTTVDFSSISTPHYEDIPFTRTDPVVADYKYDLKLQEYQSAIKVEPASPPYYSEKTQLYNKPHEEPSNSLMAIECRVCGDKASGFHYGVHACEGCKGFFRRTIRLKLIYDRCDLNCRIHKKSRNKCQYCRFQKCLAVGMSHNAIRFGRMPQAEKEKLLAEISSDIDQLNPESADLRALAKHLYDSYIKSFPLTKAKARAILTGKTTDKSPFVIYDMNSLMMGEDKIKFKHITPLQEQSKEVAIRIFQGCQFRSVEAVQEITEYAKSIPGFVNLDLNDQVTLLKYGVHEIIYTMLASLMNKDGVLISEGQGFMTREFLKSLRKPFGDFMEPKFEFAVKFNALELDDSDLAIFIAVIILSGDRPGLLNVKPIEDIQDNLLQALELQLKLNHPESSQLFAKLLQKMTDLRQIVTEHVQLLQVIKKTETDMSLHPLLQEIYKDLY

Experiment [5] is described as follows: qHTS assay for small molecule agonists of the antioxidant response element (ARE) signaling pathway (AID 651741; active means well fitted activation curve with a large enough effect in the signal ratio; the % refers to the signal ratio; further: potency means the concentration at half of the fitted maximal effect; on activation: % of control where 0% means no effect). In a few lines:
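Compounds in DMSO are pinned onto HepG2 ARE-bla cells (2,000/well) that were preincubated 5 h; plates stay 16 h at 37 C, then beta-lactamase activity is detected with LiveBLAzer B/G substrate by fluorescence.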

The target of experiment [6] is Androgen receptor (Homo sapiens) (UniProt P10275). Put plainly: qHTS assay for small molecule agonists of androgen receptor signaling (AID 588515; active means well fitted curve in the direction sought with a large enough effect in the signal ratio, with a control signal flat; the % refers to the signal ratio; further: on the % scale 0 is the no-effect control and ±100 the full control effect). The conditions noted are these: AR-UAS-bla HEK293, beta-lactamase ratio, agonist 16 h; activation: hits give high values. Summed up: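 EC50 and efficacy came from Hill fits of titrations (up to 92 uM) normalized to 30 nM R1881 as 100% and DMSO as 0%. Compound exposure was 16 h at 37 C on AR-UAS-bla HEK293 cells, with a 405/460/530 nm CCF4 fluorescence read.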
Androgen receptor (Homo sapiens), sequence (P10275 whole entry, looked up): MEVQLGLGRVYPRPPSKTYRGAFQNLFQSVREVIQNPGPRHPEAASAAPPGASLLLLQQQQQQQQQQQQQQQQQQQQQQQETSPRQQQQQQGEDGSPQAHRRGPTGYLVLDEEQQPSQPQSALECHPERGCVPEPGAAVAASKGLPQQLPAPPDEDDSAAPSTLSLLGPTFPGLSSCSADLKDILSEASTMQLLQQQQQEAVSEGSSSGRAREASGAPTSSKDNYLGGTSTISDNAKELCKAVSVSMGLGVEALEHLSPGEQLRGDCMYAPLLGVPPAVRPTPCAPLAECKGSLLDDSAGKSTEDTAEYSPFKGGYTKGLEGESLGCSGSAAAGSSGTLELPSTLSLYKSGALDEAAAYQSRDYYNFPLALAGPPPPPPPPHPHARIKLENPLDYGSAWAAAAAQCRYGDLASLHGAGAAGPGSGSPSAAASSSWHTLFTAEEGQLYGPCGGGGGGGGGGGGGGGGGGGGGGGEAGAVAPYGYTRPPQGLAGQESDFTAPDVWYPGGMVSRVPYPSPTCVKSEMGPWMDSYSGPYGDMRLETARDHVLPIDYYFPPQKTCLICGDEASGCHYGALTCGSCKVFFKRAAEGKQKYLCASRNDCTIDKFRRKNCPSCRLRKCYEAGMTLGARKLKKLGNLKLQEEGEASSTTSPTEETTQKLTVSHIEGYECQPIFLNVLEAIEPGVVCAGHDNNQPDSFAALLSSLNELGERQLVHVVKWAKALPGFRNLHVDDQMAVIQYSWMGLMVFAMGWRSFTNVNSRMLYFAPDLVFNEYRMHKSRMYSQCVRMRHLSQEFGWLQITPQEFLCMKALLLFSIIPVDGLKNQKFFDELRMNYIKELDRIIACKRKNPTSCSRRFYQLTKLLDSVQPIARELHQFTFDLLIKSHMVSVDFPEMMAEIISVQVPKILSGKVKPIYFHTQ

The target is the same in experiment [7]. Put plainly: qHTS assay for small molecule antagonists of androgen receptor signaling (AID 588516; active means well fitted curve in the direction sought with a large enough effect in the signal ratio, with a control signal flat, not every such curve was filed as active; the % refers to the signal ratio; further: on the % scale 0 is the no-effect control and ±100 the full control effect). Summed up:
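Cells were plated and incubated 5 h, compounds added in titration, then R1881 (10 nM final) as agonist. After 16 h at 37 C, CCF4 substrate was loaded for 2 h at room temperature and fluorescence measured.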

Experiment [8] has as its target Bile acid receptor (Homo sapiens) (UniProt Q96RI1). Put plainly: qHTS assay for small molecule antagonists of farnesoid X receptor signaling (AID 588526). Further: on the % scale 0 is the no-effect control and ±100 the full control effect. In a few lines: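 Concentration-response titrations were fitted to the Hill equation for half-maximal inhibition and maximal response, with data normalised to 50 uM chenodeoxycholic acid and DMSO control wells. Cells: FXR-UAS-bla HEK293T, dialyzed FBS.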

Experiment [9] deals with Thyroid hormone receptor beta (Homo sapiens) (UniProt P10828). Nature of the experiment: qHTS assay for small molecule antagonists of thyroid hormone receptor beta signaling (AID 588547; active means well fitted inhibition curve with a large enough effect in the signal ratio, with a control signal flat, not every such curve was filed as active; the % refers to the signal ratio). The conditions noted are these: TR-UAS-bla HEK293, beta-lactamase ratio, antagonist mode, 18 h. In a few lines: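 TR-UAS-bla GripTite HEK293 cells in 2% charcoal/dextran FBS medium were preincubated 4 h at 37 C, given compound (0.59 nM to 92 uM) plus 0.4 nM T3 (final) for 18 h, then CCF4 for 2 h at RT; Hill fit gave IC50.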
Thyroid hormone receptor beta (Homo sapiens), sequence (P10828 whole entry, looked up): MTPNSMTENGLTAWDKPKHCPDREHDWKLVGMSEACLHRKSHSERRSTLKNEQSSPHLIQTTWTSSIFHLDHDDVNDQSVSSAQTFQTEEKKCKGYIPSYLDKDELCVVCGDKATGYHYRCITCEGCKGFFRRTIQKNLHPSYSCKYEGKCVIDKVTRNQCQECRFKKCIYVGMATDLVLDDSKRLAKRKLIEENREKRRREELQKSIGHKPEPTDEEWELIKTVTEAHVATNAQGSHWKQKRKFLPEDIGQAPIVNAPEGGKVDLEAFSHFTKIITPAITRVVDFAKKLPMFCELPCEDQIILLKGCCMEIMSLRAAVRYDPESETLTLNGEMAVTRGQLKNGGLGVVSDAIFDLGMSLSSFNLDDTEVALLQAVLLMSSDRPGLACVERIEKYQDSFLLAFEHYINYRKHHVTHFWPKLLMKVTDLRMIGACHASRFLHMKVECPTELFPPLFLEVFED

Experiment [10] has as its target Estrogen receptor (Homo sapiens) (UniProt P03372). Nature of the experiment: qHTS assay for small molecule antagonists of estrogen receptor alpha signaling (AID 588513; active means well fitted curve in the direction sought with a large enough effect in the signal ratio, with a control signal flat, not every such curve was filed as active; the % refers to the signal ratio; further: potency means the concentration at half of the fitted maximal effect). In a few lines: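 Fluorescence from CCF4 substrate after 2 h at room temperature gave reporter activity; cells had been exposed to compound and 0.5nM 17-beta-estradiol for 18 h at 37 C. Hill-equation fitting yielded IC50 and maximal response.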

“And” between values parts separate entries of the source, which are not always exact repeats. Equal entries are not always repeated. Results filed as inconclusive are left out. Unmarked numbers belong to inactive results. The source made the active and inactive calls. Unless noted, the call rests on the fitted dose curve.

Bile acid receptor (Homo sapiens), sequence (Q96RI1 whole entry, looked up): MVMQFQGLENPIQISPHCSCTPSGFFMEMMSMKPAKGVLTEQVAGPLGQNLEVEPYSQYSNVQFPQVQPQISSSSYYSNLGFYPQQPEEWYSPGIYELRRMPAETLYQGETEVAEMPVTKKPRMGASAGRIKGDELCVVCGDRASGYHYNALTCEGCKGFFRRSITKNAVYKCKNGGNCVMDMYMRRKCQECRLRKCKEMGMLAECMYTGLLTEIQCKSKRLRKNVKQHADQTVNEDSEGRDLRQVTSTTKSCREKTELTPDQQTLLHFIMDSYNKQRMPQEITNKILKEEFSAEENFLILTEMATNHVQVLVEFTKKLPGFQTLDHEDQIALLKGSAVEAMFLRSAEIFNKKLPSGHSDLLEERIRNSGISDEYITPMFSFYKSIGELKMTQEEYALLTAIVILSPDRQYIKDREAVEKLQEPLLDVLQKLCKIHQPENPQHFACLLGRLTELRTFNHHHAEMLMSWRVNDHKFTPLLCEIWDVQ

In the case of `COCCO`, the Potency entry in experiment [1], in experiment [3], in experiment [4] and in experiment [5] was “inactive” each time. In addition, the activation in experiment [2] is 2.41% and 1.59%.

Consider `CN(C)Cc1cc(CN(C)C)c(O)c(CN(C)C)c1`, for which the Potency entry in experiment [1], in experiment [8] and in [3] was “inactive” each time. The activation in experiment [6] was -17.5%. The result in experiment [7] was inactive.

Take `O=C(O)CN(CCO)CCN(CC(=O)O)CC(=O)O`: the Potency result in experiment [1], in experiment [8], in experiment [3] and in experiment [4] was “inactive” throughout. For the same molecule, the activation in experiment [6] is 3.88%; in experiment [2] it was -10.4%. Also, the outcome in experiment [7] was inactive. Further, in experiment [9], the activity change % (negative = inhibition) is -8.14%.

Regarding `CCCCCCCCCC[N+](C)(C)Cc1ccccc1`, the Potency in experiment [1] was 1.12 µM (active). For the same molecule, the activation in experiment [6] was -12.2%; in experiment [2] it was -4.12%. For the same molecule, the Potency entry in experiment [3] and in [4] was “inactive” each time.

In the case of `CCCCCCCCCCCCCC(=O)OC`, the Potency result in experiment [1] and in [3] was “inactive” each time. In addition, the results for the activation in [6] and in experiment [2] were 9.07% and -4.01%, respectively. Moreover, the molecule was called inactive in [7]. Besides, the activity change % (negative = inhibition) in experiment [9] is 3.36%.

Take `C=C(C)C(=O)OCCCCCCCCCCCC`: the Potency result in [1], in experiment [3] and in [4] was “inactive” in each case. Moreover, the activation in experiment [2] was -1.63%. For the same molecule, the activity change % (negative = inhibition) in [9] was 0.53%.

As for `CCO[Si](CCC#N)(OCC)OCC`, the Potency result in [1], in [8], in experiment [3], in experiment [4] and in experiment [5] was “inactive” throughout. For the same molecule, the activation in experiment [2] was 2.23%. Also, the activity change % (negative = inhibition) in [9] is 18.5%.

With `CC1(C)[C@@H]([C@@H](Br)C(Br)(Br)Br)[C@H]1C(=O)O[C@H](C#N)c1cccc(Oc2ccccc2)c1`, the Potency entry in experiment [1] and in [3] was “inactive” each time. For the same molecule, the activation in [6] is -17.3%; in [2] it was -6.04%. For the same molecule, in experiment [9], the activity change % (negative = inhibition) was -17.9%. Besides, in experiment [5], the Potency was 21.7 µM (active).

Take `CCCCOC(=O)[C@@H](C)Oc1ccc(Oc2ccc(C(F)(F)F)cn2)cc1`: the Potency entry in experiment [1], in experiment [8], in [3] and in [4] was “inactive” in each case. In addition, in experiment [2], the activation is -9.59%. Also, in experiment [9], the activity change % (negative = inhibition) is 6.28% and 7.31%.

With `CCCCCCCC/C=C\CCCCCCCCCCCCC`, the Potency result in experiment [1], in [8], in experiment [3], in [4] and in experiment [5] was “inactive” throughout. Further, the results for the activation in experiment [6] and in experiment [2] were 5.8% and -8.32%, respectively. For the same molecule, the molecule was classed as inactive in experiment [7].

Consider `CSc1ccc(Cl)cc1`, for which the Potency entry in [1], in experiment [3], in experiment [4] and in experiment [5] was “inactive” in each case. Moreover, the activation is -7.93% in [6] and -2.12% in experiment [2]. The result in [7] was inactive.

For `CCOC(=O)C(C)Oc1ccc(Oc2cnc3cc(Cl)ccc3n2)cc1` (configuration not stated), the Potency result in experiment [1], in [8] and in experiment [4] was “inactive” throughout. In experiment [2], the activation is -6.64%.

In the case of `COc1nc(C)nc(NC(=O)NS(=O)(=O)c2ccccc2OCCCl)n1`, the Potency entry in [1], in experiment [8] and in experiment [3] was “inactive” throughout. In addition, the activation in experiment [2] is -18.5%. Moreover, the activity change % (negative = inhibition) in [9] was 1.88%.

Turning to `CN=C(N)NCC1CCOC1` (configuration not stated), the Potency result in experiment [1], in experiment [8], in experiment [3] and in [4] was “inactive” throughout. Besides, the activation is 2.67% in experiment [6]; -0.0864% and -2.61% in experiment [2]. Also, the activity change % (negative = inhibition) in [9] is -7.34%. Also, the Potency in experiment [5] was 21.7 µM (active).

Turning to `CCCCCc1ccc(N)cc1`, the Potency result in experiment [10], in experiment [4] and in experiment [5] was “inactive” throughout. The activity change % (negative = inhibition) in [9] is 0.338%.

`CO/N=C1\C[C@]2(C[C@@H]3C[C@@H](C/C=C(\C)C[C@@H](C)/C=C/C=C4\CO[C@@H]5[C@H](O)C(C)=C[C@@H](C(=O)O3)[C@]45O)O2)O[C@H](/C(C)=C/C(C)C)[C@H]1C`: the Potency in [10] is 7.94 µM [inhibitor] (active).

In the case of `C=CCOC(=O)CC(C)C`, the Potency result in experiment [1], in experiment [8], in experiment [3] and in experiment [5] was “inactive” throughout. For the same molecule, the activation in experiment [2] was 0.929%.

With `O=C1CCCCCCCCCCC1`, the Potency entry in [1], in [3], in [4] and in experiment [5] was “inactive” throughout. In experiment [2], the activation is -8.83%.

For `CC(C)=CCC[C@@H](C)[C@H]1CC[C@@]2(C)C3=C(CC[C@]12C)[C@@]1(C)CC[C@H](O)C(C)(C)[C@@H]1CC3`, the Potency entry in experiment [1], in experiment [3] and in experiment [5] was “inactive” throughout. For the same molecule, the figures for the activation in experiment [6] and in [2] were 6.85% and 8.87%, respectively. Further, in experiment [9], the activity change % (negative = inhibition) was -4.34%.

Consider `COC(=O)C1CCC(C(=O)OC)CC1` (configuration not stated), for which the Potency entry in [1], in experiment [8] and in experiment [4] was “inactive” each time.

For `COc1ccccc1NC(=O)CC(C)=O`, the Potency result in experiment [10] and in [5] was “inactive” each time.

As for `CC(C)CCCCCCc1ccc(OCCOCCO)cc1`, the Potency in [10] is 28.2 µM [inhibitor] (active).

In the case of `CN(C)c1nc(=O)n(C2CCC(O)CC2)c(=O)n1C` (configuration not stated), the Potency result in experiment [1], in experiment [3], in experiment [4] and in experiment [5] was “inactive” in each case. Also, the activation in experiment [6] was 6.02%; in experiment [2], 6.12%. In experiment [7], the outcome was inactive. The activity change % (negative = inhibition) in [9] is 11.1%.

As to `C[Si]1(C)O[Si](C)(C)O[Si](C)(C)O[Si](C)(C)O1`, the Potency entry in experiment [1], in experiment [8], in experiment [4] and in [5] was “inactive” throughout.

Consider `O=c1n(CCO)c(=O)n(CCO)c(=O)n1CCO`, for which the Potency result in experiment [1] and in [8] was “inactive” throughout. The Potency in experiment [5] is 30.6 µM (active).

Regarding `C#CCOC(=O)[C@@H](C)Oc1ccc(Oc2ncc(Cl)cc2F)cc1`, the Potency entry in [1], in [8] and in [4] was “inactive” throughout.

For the molecule `O=C(O)CN(CCCN(CC(=O)O)CC(=O)O)CC(=O)O`, the Potency in [1] was 8.91 µM (active). Besides, the activation in [6] is -11.6%; in experiment [2], 16.2%.

As for `CC1COCc2cc3c(cc21)C(C)(C)C(C)C3(C)C` (configuration not stated), in [1], the Potency was 11.2 µM (active). The activation is 12.8% in [6] and 13.9% in experiment [2]. In [7], the call was inactive. Besides, the Potency entry in experiment [8], in [3] and in [5] was “inactive” throughout. In experiment [9], the activity change % (negative = inhibition) was 0.269%.

As to `O=S(c1ccc(Cl)cc1)c1cc(Cl)c(Cl)cc1Cl` (configuration not stated), the Potency result in [1] and in experiment [8] was “inactive” throughout. Also, the activation is -11.5% in experiment [6] and 1.68% in experiment [2]. Besides, the activity change % (negative = inhibition) in experiment [9] was -2.9%.

On to `CC(=O)Nc1ccc(N=Nc2cc(C)ccc2O)cc1`, for which the Potency result in [1] and in experiment [3] was “inactive” each time. The activation in experiment [6] is -4.42%; in experiment [2] it was -3.33%. For the same molecule, in experiment [7], the result was inactive. Also, the Potency in experiment [5] was 17.2 µM (active).

For the origin of these results see PubChem BioAssay (NCATS).
